# PubChem BioAssay (NCATS)
# “And” between values parts separate entries of the source, which are not always exact repeats. Identical values can stand only once. Records with an inconclusive call do not appear. Some of the results follow. The source made the active and inactive calls. Unless noted, calls come from the whole dose curve.
# Experiments:
# [1] = Confirmation and Secondary Assay for Modulators of Hemoglobin Beta Chain Splicing at IVS2 654 locus (AID 910; active = well fitted curve in the direction sought with a large enough effect; an effect the other way counts as inactive or inconclusive;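 note: HeLa cells stably carrying EGFP split by mutant beta-globin IVS2-654 intron; % of control where 0% means no effect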)
# Method in brief: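 HeLa cells stably expressing EGFP interrupted by β-globin IVS2-654 intron, seeded overnight in Opti-MEM/2% FCS, then treated 2 days at 37 °C. Restored splicing read as total peak GFP intensity per well by laser scanning cytometry (488 nm excitation, 500–520 nm emission); 500 nM antisense PNA as control.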
# [2] = qHTS Assay for Lipid Storage Modulators (AID 1519); conditions: Drosophila S3 cells, BODIPY lipid droplet/cell ratio, laser cytometry, cells loaded with oleic acid; for activity change, negative = inhibition: % is set by controls: 0 for no effect and ±100 for the full control effect
# Method in brief: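 Cells seeded at 5,000 per well were treated with compounds over a concentration series and loaded with oleic acid (400 uM, as added). Lipid droplet fluorescence (488 nm excitation, 500-530 nm channel) was read by laser-scanning cytometry and normalized to 20 uM Triacsin C.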
# [3] = target: ATPase family AAA domain-containing protein 5 (Homo sapiens) (UniProt Q96QE3); experiment: HTS assay for small molecules that inhibit ELG1-dependent DNA repair in human embryonic kidney (HEK293T) cells expressing luciferase-tagged ELG1: Hit Confirmation (AID 624248; active = well fitted curve in the direction sought with a large enough effect; an effect the other way counts as inactive or inconclusive; note: potency is the fitted concentration of half-maximal effect; nearly all actives have a fitted effect of over 55% in size); conditions: HEK293T ELG1-luciferase levels, luminescence; cells co-treated with 5-fluorouridine
# ATPase family AAA domain-containing protein 5 (Homo sapiens), sequence (Q96QE3 whole entry, looked up, the tested form may be a part): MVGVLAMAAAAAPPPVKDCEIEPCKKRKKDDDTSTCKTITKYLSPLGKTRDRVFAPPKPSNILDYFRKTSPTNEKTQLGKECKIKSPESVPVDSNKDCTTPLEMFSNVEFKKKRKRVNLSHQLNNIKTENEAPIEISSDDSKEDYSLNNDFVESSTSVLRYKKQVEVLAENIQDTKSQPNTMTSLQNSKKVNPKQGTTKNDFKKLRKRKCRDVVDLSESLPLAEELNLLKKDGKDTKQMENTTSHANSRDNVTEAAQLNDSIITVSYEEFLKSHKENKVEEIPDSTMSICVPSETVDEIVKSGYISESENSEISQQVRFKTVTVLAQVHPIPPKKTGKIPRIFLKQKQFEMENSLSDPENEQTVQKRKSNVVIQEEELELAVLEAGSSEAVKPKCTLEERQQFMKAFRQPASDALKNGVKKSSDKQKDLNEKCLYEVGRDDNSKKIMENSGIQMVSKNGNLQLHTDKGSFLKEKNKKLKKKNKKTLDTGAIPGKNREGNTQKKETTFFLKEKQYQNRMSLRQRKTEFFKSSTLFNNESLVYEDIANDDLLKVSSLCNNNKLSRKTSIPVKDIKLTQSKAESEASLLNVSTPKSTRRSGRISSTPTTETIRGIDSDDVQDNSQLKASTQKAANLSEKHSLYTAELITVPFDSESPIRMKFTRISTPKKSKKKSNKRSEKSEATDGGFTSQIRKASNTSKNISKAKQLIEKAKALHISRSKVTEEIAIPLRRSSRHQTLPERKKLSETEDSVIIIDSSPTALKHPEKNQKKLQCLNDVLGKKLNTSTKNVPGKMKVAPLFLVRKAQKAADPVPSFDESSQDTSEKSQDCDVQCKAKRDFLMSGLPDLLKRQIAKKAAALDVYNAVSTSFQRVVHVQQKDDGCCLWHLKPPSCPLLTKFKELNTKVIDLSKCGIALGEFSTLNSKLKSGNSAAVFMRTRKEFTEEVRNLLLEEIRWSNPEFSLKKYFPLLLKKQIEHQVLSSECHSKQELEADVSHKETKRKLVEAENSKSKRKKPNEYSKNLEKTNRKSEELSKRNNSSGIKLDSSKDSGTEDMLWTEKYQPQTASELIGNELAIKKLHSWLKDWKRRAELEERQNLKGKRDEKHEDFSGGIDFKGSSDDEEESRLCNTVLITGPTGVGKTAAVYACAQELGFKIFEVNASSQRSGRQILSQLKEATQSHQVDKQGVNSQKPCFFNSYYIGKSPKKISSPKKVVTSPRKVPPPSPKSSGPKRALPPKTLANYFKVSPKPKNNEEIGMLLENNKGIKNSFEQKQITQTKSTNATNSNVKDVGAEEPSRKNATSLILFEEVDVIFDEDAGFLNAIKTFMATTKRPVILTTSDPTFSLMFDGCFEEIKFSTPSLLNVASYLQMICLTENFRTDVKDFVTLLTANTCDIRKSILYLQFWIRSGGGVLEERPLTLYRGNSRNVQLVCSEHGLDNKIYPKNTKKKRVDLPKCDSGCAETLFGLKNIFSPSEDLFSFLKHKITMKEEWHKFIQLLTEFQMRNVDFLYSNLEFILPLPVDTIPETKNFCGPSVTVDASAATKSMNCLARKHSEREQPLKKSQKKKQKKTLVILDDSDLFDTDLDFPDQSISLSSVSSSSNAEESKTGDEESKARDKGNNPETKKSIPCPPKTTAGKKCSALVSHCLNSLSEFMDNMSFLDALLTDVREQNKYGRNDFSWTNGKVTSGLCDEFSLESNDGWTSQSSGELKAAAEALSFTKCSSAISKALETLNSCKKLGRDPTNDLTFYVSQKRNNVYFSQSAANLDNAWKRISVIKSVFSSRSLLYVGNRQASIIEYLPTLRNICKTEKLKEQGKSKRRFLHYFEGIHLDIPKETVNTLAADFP
# Method in brief: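 HEK293T cells expressing luciferase-tagged ELG1 treated with 5-fluorouridine plus compound for 16 h at 37 C; luciferase activity then measured with ONE-Glo after 30 min at room temperature.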
# [4] = target: ATPase family AAA domain-containing protein 5 (Homo sapiens) (UniProt Q96QE3); experiment: qHTS screen for small molecules that inhibit ELG1-dependent DNA repair in human embryonic kidney (HEK293T) cells expressing luciferase-tagged ELG1: Hit Confirmation using MMS Stimulated ELG1 (AID 624249; active = well fitted curve in the direction sought with a large enough effect; an effect the other way counts as inactive or inconclusive; note: potency is the fitted concentration of half-maximal effect; nearly all actives have a fitted effect of over 60% in size); conditions: HEK293T luciferase-tagged ELG1 level
# Method in brief: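 Luminescence read-out (Amplight) of an ELG1-luc reporter in HEK293T cells after 16 h of compound exposure under MMS stimulation at 10 µM final. Inhibition appears as reduced luciferase activity.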
# [5] = qHTS screen for small molecules that inhibit ELG1-dependent DNA repair: Hit Confirmation with 5FU Viability (AID 624250; active = well fitted curve in the direction sought with a large enough effect; an effect the other way counts as inactive or inconclusive;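 note: potency is the fitted concentration of half-maximal effect; viability measured 16 h after compound addition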); conditions: cell viability with 5-FU
# Method in brief: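 Viability by CellTiter-Glo after 16 h of compound exposure in the presence of 10 µM (final) 5-fluorouridine. Cells were ELG1-luc HEK293T, plated at 2000/well, dosed about 5 h post-seeding.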
# [6] = qHTS screen for small molecules that inhibit ELG1-dependent DNA repair: Hit Confirmation with MMS Viability (AID 624251; active = well fitted curve in the direction sought with a large enough effect; an effect the other way counts as inactive or inconclusive;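 note: potency is the fitted concentration of half-maximal effect; viability read 16 h after compound addition; nearly all actives have a fitted effect of over 60% in size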); conditions: Cell viability with MMS
# Method in brief: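 CellTiter-Glo viability of ELG1-luc HEK293T cells after 16 h with compound plus 10 µM MMS.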
# [7] = target: Luciferin 4-monooxygenase (Photinus pyralis) (UniProt P08659); experiment: qHTS screen for small molecules that inhibit ELG1-dependent DNA repair: Hit Confirmation in Biochemical Luciferin Assay (AID 624253; active = well fitted curve in the direction sought with a large enough effect; an effect the other way counts as inactive or inconclusive; note: % is set by controls: 0 for no effect and ±100 for the full control effect)
# Method in brief: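 Luminescence from purified firefly luciferase acting on its substrate reagent, with compounds pinned in before the enzyme, read by CCD imager; flags direct luciferase inhibitors.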
# [8] = target: Alpha-galactosidase (Coffea arabica) (UniProt Q42656); experiment: Counterscreen for Glucocerebrosidase Inhibitors: qHTS Assay for Coffee Bean alpha-Galactosidase at pH 4.5 (AID 957; active = well fitted curve in the direction sought with a large enough effect; an effect the other way counts as inactive or inconclusive;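 note: plate controls were enzyme alone for no effect and no enzyme for full effect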)
# Alpha-galactosidase (Coffea arabica), sequence (Q42656 whole entry, looked up): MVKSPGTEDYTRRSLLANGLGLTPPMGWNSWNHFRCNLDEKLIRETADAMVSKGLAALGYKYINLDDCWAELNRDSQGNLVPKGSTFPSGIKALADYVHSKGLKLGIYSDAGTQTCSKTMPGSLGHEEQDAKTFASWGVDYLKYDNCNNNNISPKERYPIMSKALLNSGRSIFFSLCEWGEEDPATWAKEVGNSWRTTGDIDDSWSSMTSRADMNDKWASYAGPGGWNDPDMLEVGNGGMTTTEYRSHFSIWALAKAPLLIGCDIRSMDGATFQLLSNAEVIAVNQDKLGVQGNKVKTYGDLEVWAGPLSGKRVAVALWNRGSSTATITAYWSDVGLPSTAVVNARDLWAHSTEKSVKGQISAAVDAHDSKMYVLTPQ
# Method in brief: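 Fluorogenic qHTS at pH 4.5 (citrate buffer with Tween-20): 2 nM enzyme, 80 uM 4-MU-alpha-galactoside substrate, compound titrated 0.7 nM to 77 uM, 20 min room temperature. Glycine/NaOH stop; 4-MU read Ex 365/Em 440; Hill-equation AC50 against no-enzyme and enzyme controls.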
# [9] = target: Alpha-galactosidase (Coffea arabica) (UniProt Q42656); experiment: Counterscreen for Glucocerebrosidase Inhibitors: qHTS Assay for Coffee Bean alpha-Galactosidase at pH 5.9 (AID 998; active = well fitted curve in the direction sought with a large enough effect; an effect the other way counts as inactive or inconclusive;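 note: plate controls were uninhibited enzyme for no effect and no-enzyme basal signal for full effect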)
# Method in brief: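 Enzyme 2 nM + cpd (0.7 nM–77 uM titration) + 4-MU-alpha-Gal 80 uM, pH 5.9 citrate/Tween-20, RT 20 min, NaOH/glycine stop pH 10, fluor 365/440. Normalized to no-enzyme and full-activity controls; Hill-fit AC50.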
# [10] = Confirmatory qHTS to identify inhibitors of SARS-CoV-2 cell entry (AID 1645844); note: nearly all actives have a fitted effect of over 45% in size; note: potency is the fitted concentration of half-maximal effect
# Method in brief: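 HEK293-ACE2, overnight seeding; cpd 1 h, 37C/5% CO2; + SARS-CoV-2-S MLV PP (Wuhan-Hu-1, ΔC19); 48 h; Bright-Glo luminescence. Data normalised to S PP and bald PP wells.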
# [11] = Cytotoxicity counterscreen for inhibitors of SARS-CoV-2 cell entry (AID 1645845); conditions: outcome: dose series up to 57.1 µM unless noted; note: % is set by controls: 0 for no effect and ±100 for the full control effect; nearly all actives have a fitted effect of over 50% in size
# Method in brief: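 Counterscreen run in the same HEK293-ACE2 line as the pseudotyped-particle entry assay, without particles. Viability after 48 h at 37 C was read as ATP luminescence, scaled between cell-containing and cell-free wells.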
# [12] = Primary qHTS to identify inhibitors of SARS-CoV-2 cell entry (AID 1645846); conditions: SARS-CoV-2 pseudovirus cell entry assay, luminescence; activity change, negative = inhibition: at 57.1 µM (top of the series) unless noted; note: nearly all actives have a fitted effect of over 45% in size
# Method in brief: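 HEK293-ACE2 (Expi293F, stable hACE2), 1500 cells/well, o/n 37C; cpd 23 nL pin, 1 h; MLV-PP w/ SARS-CoV-2-S (Wuhan-Hu-1, Δ19 C-term); 48 h 37C; Bright-Glo luminescence; normalized vs S-PP and bald PP.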
# [13] = VSVG counterscreen qHTS to identify inhibitors of SARS-CoV-2 cell entry (AID 1645847); note: nearly all actives have a fitted effect of over 65% in size; note: potency is the fitted concentration of half-maximal effect; for activity change, negative = inhibition: % is set by controls: 0 for no effect and ±100 for the full control effect
# Method in brief: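 Expi293F/hACE2 cells, overnight plating; cpd 1 h, 37C/5% CO2; + VSV-G PP (MLV pseudotyping), 48 h; supernatant removed, Bright-Glo luciferase read. Norm: VSV-G PP and bald PP wells.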
# [14] = target: Cytochrome P450 2D6 (Homo sapiens) (UniProt P10635); experiment: Cytochrome P450 family 2 subfamily D member 6 (CYP2D6) small molecule antagonists: luciferase biochemical (cell-free) qHTS assay (AID 1645840; active = well fitted curve in the direction sought with a large enough effect in the repeat runs; an effect the other way counts as inactive or inconclusive; note: nearly all actives have a fitted effect of over 55% in size; note: potency is the fitted concentration of half-maximal effect)
# Cytochrome P450 2D6 (Homo sapiens), sequence (P10635 whole entry, looked up): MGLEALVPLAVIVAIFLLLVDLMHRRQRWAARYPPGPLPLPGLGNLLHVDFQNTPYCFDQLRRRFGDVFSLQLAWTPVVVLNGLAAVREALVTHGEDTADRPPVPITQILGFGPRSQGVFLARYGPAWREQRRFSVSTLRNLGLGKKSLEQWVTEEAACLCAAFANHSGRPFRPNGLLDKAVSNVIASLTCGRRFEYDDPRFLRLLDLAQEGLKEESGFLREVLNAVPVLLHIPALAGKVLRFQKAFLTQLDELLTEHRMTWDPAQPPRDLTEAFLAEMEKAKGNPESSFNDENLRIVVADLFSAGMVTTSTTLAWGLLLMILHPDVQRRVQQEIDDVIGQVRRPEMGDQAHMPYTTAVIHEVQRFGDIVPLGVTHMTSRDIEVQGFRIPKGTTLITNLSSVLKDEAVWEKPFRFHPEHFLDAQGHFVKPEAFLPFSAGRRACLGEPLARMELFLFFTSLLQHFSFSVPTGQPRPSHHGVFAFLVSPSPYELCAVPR
# Method in brief: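 P450-Glo CYP2D6 system: proluciferin substrate converted by enzyme to luciferin, read by luminescence proportional to activity. Enzyme-substrate mix with compound 10 min at room temperature, then NADPH regeneration 1 h before detection reagent.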
# [15] = target: Cytochrome P450 2C9 (Homo sapiens) (UniProt P11712); experiment: Cytochrome P450 family 2 subfamily C member 9 (CYP2C9) small molecule antagonists: luciferase biochemical (cell-free) qHTS assay (AID 1645842; active = well fitted curve in the direction sought with a large enough effect in the repeat runs; an effect the other way counts as inactive or inconclusive; note: nearly all actives have a fitted effect of over 55% in size; note: potency is the fitted concentration of half-maximal effect; for activity change, negative = inhibition: % is set by controls: 0 for no effect and ±100 for the full control effect)
# Cytochrome P450 2C9 (Homo sapiens), sequence (P11712 whole entry, looked up): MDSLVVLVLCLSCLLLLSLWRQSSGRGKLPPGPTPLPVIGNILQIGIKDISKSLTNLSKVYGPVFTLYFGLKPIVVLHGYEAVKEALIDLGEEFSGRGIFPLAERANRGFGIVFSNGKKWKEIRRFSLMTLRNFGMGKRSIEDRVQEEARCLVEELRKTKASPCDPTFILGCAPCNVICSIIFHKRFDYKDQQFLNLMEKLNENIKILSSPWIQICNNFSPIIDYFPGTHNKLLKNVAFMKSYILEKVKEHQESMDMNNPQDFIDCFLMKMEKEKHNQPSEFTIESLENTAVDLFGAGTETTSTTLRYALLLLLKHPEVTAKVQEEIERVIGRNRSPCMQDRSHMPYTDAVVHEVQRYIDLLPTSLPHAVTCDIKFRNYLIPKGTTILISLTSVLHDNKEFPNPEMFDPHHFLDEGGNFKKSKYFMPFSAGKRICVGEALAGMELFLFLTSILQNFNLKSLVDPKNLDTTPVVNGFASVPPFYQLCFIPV
# Method in brief: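 P450-Glo CYP2C9 system: proluciferin substrate with enzyme in mix containing 0.4% BSA, 10 min at room temperature, then NADPH regeneration solution added and incubated 1 h at 37C. Detection reagent stopped reaction; luminescence read after 20 min as RLU.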
# [16] = measured here: cell count channel max response
# [17] = measured here: lipid channel max response
compound,measurement,setting,value
COC1CC(OC2CC[C@@]3(C=O)C4CC[C@]5(C)C(C6=CC(=O)OC6)CC[C@@]5(O)C4CC[C@]3(O)C2)OC(C)C1O (stereo partly drawn),Potency,[1],inactive
same,"activity change, negative = inhibition",[2]; at 57.5 µM (top of the series),0.995% (inactive)
same,max response,[2]; [16],18.6%
same,max response,[2]; [17],20.5%
same,Potency,[3],706 nM (active)
same,Potency,[4],315 nM (active)
same,Potency,[5],706 nM (active)
same,Potency,[6],397 nM (active)
same,outcome,[7],inactive
CC(C)C[C@H]1C(=O)N2CCC[C@@H]2[C@]2(O)O[C@](NC(=O)[C@H]3C=C4c5cccc6[nH]c(Br)c(c56)C[C@H]4N(C)C3)(C(C)C)C(=O)N12,outcome,[8],inactive
same,outcome,[9],inactive
same,"activity change, negative = inhibition",[2]; at 25.7 µM (top of the series),-0.675% (inactive)
same,max response,[2]; [16],-7.2%
same,max response,[2]; [17],-5.42%
Cn1cc(C2=C(c3cn(C)c4cc([N+](=O)[O-])ccc34)C(=O)NC2=O)c2ccccc21,Potency,[10],1710 nM (active)
CC(=O)c1ccc2c(c1)c1cc(C(C)=O)ccc1n2CCNC(C)C,Potency,[10],54.1 nM (active)
CC[C@@]1(O)C(=O)OCc2c1cc1n(c2=O)Cc2c-1nc1ccccc1c2CCNC(C)C,Potency,[10],5.4 nM (active)
same,"activity change, negative = cytotoxicity",[11],-47.2% [at 5.25 µM] (inactive)
same,"activity change, negative = inhibition",[12],-96.8% [at 5.25 µM]
CCc1cnn2c(NCc3ccc[n+]([O-])c3)cc(N3CCCC[C@H]3CCO)nc12,Potency,[10],54.1 nM (active)
same,Potency,[11],inactive
same,"activity change, negative = inhibition",[12],-54%
same,Potency,[13],34.1 nM (active)
NC(N)=NN=Cc1c(Cl)cccc1Cl,outcome,[8],inactive
same,outcome,[9],inactive
same,"activity change, negative = inhibition",[2]; at 25.7 µM (top of the series),-2.38% (inactive)
same,max response,[2]; [16],-4.82%
same,max response,[2]; [17],-7.49%
CCN=C1Nc2ccc(Cl)cc2C(C)(c2ccccc2)O1 (stereo not drawn),Potency,[14],10700 nM (active)
same,Potency,[15],9520 nM (active)
Cc1ccccc1[C@@H](C(=O)NC1CCCCC1)N(C(=O)Cn1ccnc1C)c1cccc(F)c1,Potency,[15],inactive
Cc1c[nH]c2ncnc(N3CCC(CN)(C(=O)Nc4cccc(OC(=O)N(C)C)c4)CC3)c12,Potency,[10],inactive
same,Potency,[11],inactive
same,"activity change, negative = inhibition",[12],-8.16% and -70.1%
same,Potency,[13],inactive
CCOC(=O)/C=C/[C@H](C[C@@H]1CCNC1=O)NC(=O)[C@@H](CC(=O)[C@@H](NC(=O)c1cc(C)on1)C(C)C)Cc1ccc(F)cc1,Potency,[14],inactive
same,Potency,[15],4770 nM (active)
COc1ncc(Nc2ncc(C(C)N3CCN(S(C)(=O)=O)CC3)cc2-c2nc(C)nc(N)n2)cc1F (stereo not drawn),Potency,[10],1520 nM (active)
